In PubChem BioAssay one finds inhibition data, which are given here for 33 compounds.

Several values for one entry are separate records, joined by “and”; a condition that tells them apart may be missing. Equal values may be shown once. Values without a mark were called inactive. Activity calls are given as the source filed them. Cut-off read from the data, not from the text of the source, unless noted: active = inhibition above about 44%; inactive = the rest.

Chain of Steroidogenic factor 1 (Homo sapiens) (Q13285 whole entry, looked up): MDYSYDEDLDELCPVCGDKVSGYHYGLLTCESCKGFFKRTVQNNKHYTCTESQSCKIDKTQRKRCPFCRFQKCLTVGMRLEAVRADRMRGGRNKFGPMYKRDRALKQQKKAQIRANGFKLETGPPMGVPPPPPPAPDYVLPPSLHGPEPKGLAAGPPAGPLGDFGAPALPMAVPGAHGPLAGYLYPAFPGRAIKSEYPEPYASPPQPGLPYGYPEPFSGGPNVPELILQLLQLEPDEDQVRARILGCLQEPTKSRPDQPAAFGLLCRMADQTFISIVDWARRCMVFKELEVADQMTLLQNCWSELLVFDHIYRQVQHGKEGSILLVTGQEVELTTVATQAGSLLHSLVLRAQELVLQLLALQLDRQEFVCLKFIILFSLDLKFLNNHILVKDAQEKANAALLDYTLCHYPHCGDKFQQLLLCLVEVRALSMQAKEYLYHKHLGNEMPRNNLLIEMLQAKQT

The first assay has as its target Steroidogenic factor 1 (Homo sapiens) (UniProt Q13285). In words: inverse agonism at SF1 nuclear receptor – cell-based, luminescence, high throughput, counter-screen for LRH-1 inverse agonist project (AID 651614).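 Note: cells cotransfected with StAR promoter reporter and SF1 expression vector; 0% = vehicle on cells with receptor and 100% = vehicle on cells lacking receptor.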 The following applies: cell-based SF1 luciferase reporter, at 3.6 µM, stronger effect = higher value.
Take `C=CS(=O)(=O)N(Cc1ccccc1Br)[C@H](CO)Cc1ccccc1`: the inhibition (commonly the drop in the measured response relative to a control, in per cent) is 48.7% (active).
For the compound `CCCCCc1ccc(OCCCC[n+]2cccc(C)c2)c(CCCCC)c1`, the inhibition was 68.9% (active).
Same read-out and setting: to `Cc1cc(C)cc(NC(=O)c2ccc([N+](=O)[O-])o2)c1` belongs 74.7% (active); to `CCN1/C(=C\c2ccc3cc(C)ccc3[n+]2CC)Sc2cc(C)c(C)cc21`, 72.8% (active).
Same read-out and setting: to `CCOc1ccc(-c2c[n+]3c(n2-c2ccccc2)CCCCC3)cc1` belongs 69.1% (active); to `COc1ccc(OC)c(NC(=O)c2nnn(Cc3ccccc3C)c2N)c1`, 52.9% (active); to `Brc1ccc(C2=Nn3c(nnc3-c3n[nH]c4c3CCC4)SC2)cc1`, 51% (active).
The same measure, in the same setting: for `O=C(N/N=C\c1ccc([N+](=O)[O-])s1)c1cncc(Br)c1` the value was 72.9% (active); for `c1ccc(-c2csc3ncnc(NCC4COc5ccccc5O4)c23)cc1` (stereo unspecified), 62.5% (active).
Take `COc1ccc(-c2n(Cc3ccccc3)c3ccccc3[n+]2Cc2ccccc2)cc1`: the inhibition is 90.3% (active).
Still for that read-out and setting: to `O=C(OC12CC3CC(CC(C3)C1)C2)c1ccc(NCc2cc(O)ccc2O)cc1` belongs 80.2% (active).
Turning to `COc1ccc(-c2cn(-c3ccccc3)c3[n+]2CCS3)cc1`, the inhibition is 60.6% (active).
The same measure, in the same setting: for `O=C(Nc1sc2c(c1C(=O)O)CCCCC2)c1ccccc1` the value was 59% (active); for `Cn1nccc1C(=O)NC1CCCc2c1cnn2-c1ccc(C(C)(C)C)cc1` (stereo unspecified), 69.7% (active).
Still for that read-out and setting: for `C#CC(=O)N(c1ccc(OC)c(OC)c1)C(C(=O)NC1CCCC1)c1cccs1` (stereo unspecified) the value was 35.4%.
Still for that read-out and setting: for `c1ccc(C[n+]2cccc3c4ccccc4ccc32)cc1` the value was 74.3% (active); for `CCN(CC)c1ccc(/C=N/NC(=O)c2cccc(S(=O)(=O)N3CCOCC3)c2)c(O)c1`, 82.6% (active).
Turning to `C[C@H]1CCC/C=C/[C@@H]2C[C@H](O)C[C@H]2[C@H](O)[C@H](S(=O)c2ccc(O)cc2)CC(=O)O1` (stereo partly specified), the inhibition is 76.6% (active).
On the same count and under the same terms, for `Cc1cc(C)c[n+](C(C)C(=O)c2ccc(-c3ccccc3)cc2)c1` (stereo unspecified) the value was 66.4% (active).
In the case of `c1ccc(CCNc2nc(-c3ccccn3)nc3ccccc23)cc1`, the inhibition is 82.7% (active).
As for `Clc1cccc(CNc2ccn3nc(-c4ccc(OCc5ccccc5)cc4)cc3n2)c1`, the inhibition was 51% (active).
On the same count and under the same terms, to `CCOC(=O)c1c2c(n(-c3ccc(OC)cc3)c1C)C(=O)C(=O)c1ccccc1-2` belongs 63.8% (active); to `Cc1ccc2c(c1C)-c1c(ccc(C)c1C)C(=O)C2=O`, 80.5% (active); to `COc1ccc(-c2c[n+](CC(=O)OC3CC(C)CCC3C(C)C)c3n2CCC3)cc1` (stereo unspecified), 62.6% (active).
On the same count and under the same terms, for `CCOC(=O)c1sc(N(Cc2ccccc2)C(=O)COC(=O)c2ccc(O)cc2)nc1C` the value was 61.2% (active); for `CCC(C)Nc1nc(-c2ccccn2)nc2ccccc12` (stereo unspecified), 78.3% (active); for `Cc1sc(NC(=O)c2ccco2)c(C(c2cccnc2)N2CCN(c3ccc(F)cc3)CC2)c1C` (stereo unspecified), 60.2% (active).
On the same count and under the same terms, for `Cc1ccnc(NC(=O)CCCOc2cc(=O)n(C)c3ccccc23)c1` the value was 67.8% (active) and 59.8% (active); for `CCOc1cc(/C=C2\CCC/C(=C\c3cc(Cl)c(O)c(OCC)c3)C2=O)cc(Cl)c1O`, 61.1% (active).
`CCCOc1ccc(Br)cc1CSC(=N)N`: the inhibition is 53.8% (active).
The same measure, in the same setting: to `CC(C)(C)c1ccc(C2CC2C(=O)N/N=C\c2ccc[nH]2)cc1` (stereo unspecified) belongs 92% (active).
Still for that read-out and setting: for `CCC1C/C(=C\c2cccnc2)C(=O)/C(=C/c2cccnc2)C1` (stereo unspecified) the value was 97.7% (active).
Regarding `CC(C)(C)Nc1nc(-c2ccccn2)nc2ccccc12`, the inhibition is 84.7% (active).

System in a further assay: not listed separately
In words: compounds suppressing VP16-driven luciferase signal – cell-based, luminescence, high throughput, counter-screen for LRH-1 inverse agonist project (AID 651615; in the data active = inhibition above about 33%). The following applies: Gal4-VP16 luciferase reporter cells, at 3.6 µM, stronger effect = higher value. (In general: A counterscreen serves to expose hits that act by an unwanted route or on another target.)
For `C=CS(=O)(=O)N(Cc1ccccc1Br)[C@H](CO)Cc1ccccc1`, the inhibition is 23.2%.
Still for that read-out and setting: to `CCCCCc1ccc(OCCCC[n+]2cccc(C)c2)c(CCCCC)c1` belongs 71.2% (active).
Same read-out and setting: to `Cc1cc(C)cc(NC(=O)c2ccc([N+](=O)[O-])o2)c1` belongs 20%; to `CCN1/C(=C\c2ccc3cc(C)ccc3[n+]2CC)Sc2cc(C)c(C)cc21`, 65.6% (active).
For `CCOc1ccc(-c2c[n+]3c(n2-c2ccccc2)CCCCC3)cc1`, the inhibition is 66.9% (active).
With `COc1ccc(OC)c(NC(=O)c2nnn(Cc3ccccc3C)c2N)c1`, the inhibition was 57.3% (active).
As for `Brc1ccc(C2=Nn3c(nnc3-c3n[nH]c4c3CCC4)SC2)cc1`, the inhibition is -33.2%.
Turning to `O=C(N/N=C\c1ccc([N+](=O)[O-])s1)c1cncc(Br)c1`, the inhibition is 56.9% (active).
For `c1ccc(-c2csc3ncnc(NCC4COc5ccccc5O4)c23)cc1` (stereo unspecified), the inhibition was 60.4% (active).
Turning to `COc1ccc(-c2n(Cc3ccccc3)c3ccccc3[n+]2Cc2ccccc2)cc1`, the inhibition was 94.4% (active).
Turning to `O=C(OC12CC3CC(CC(C3)C1)C2)c1ccc(NCc2cc(O)ccc2O)cc1`, the inhibition is 86% (active).
The same measure, in the same setting: for `COc1ccc(-c2cn(-c3ccccc3)c3[n+]2CCS3)cc1` the value was 45.1% (active).
Still for that read-out and setting: for `O=C(Nc1sc2c(c1C(=O)O)CCCCC2)c1ccccc1` the value was 53.1% (active); for `Cn1nccc1C(=O)NC1CCCc2c1cnn2-c1ccc(C(C)(C)C)cc1` (stereo unspecified), 58.2% (active); for `C#CC(=O)N(c1ccc(OC)c(OC)c1)C(C(=O)NC1CCCC1)c1cccs1` (stereo unspecified), 10.9%.
The same measure, in the same setting: to `c1ccc(C[n+]2cccc3c4ccccc4ccc32)cc1` belongs 70.4% (active).
For the compound `CCN(CC)c1ccc(/C=N/NC(=O)c2cccc(S(=O)(=O)N3CCOCC3)c2)c(O)c1`, the inhibition is 64.8% (active).
Same read-out and setting: to `C[C@H]1CCC/C=C/[C@@H]2C[C@H](O)C[C@H]2[C@H](O)[C@H](S(=O)c2ccc(O)cc2)CC(=O)O1` (stereo partly specified) belongs 77.6% (active); to `Cc1cc(C)c[n+](C(C)C(=O)c2ccc(-c3ccccc3)cc2)c1` (stereo unspecified), 64.2% (active); to `c1ccc(CCNc2nc(-c3ccccn3)nc3ccccc23)cc1`, 69.1% (active).
Regarding `Clc1cccc(CNc2ccn3nc(-c4ccc(OCc5ccccc5)cc4)cc3n2)c1`, the inhibition is 56.4% (active).
The same measure, in the same setting: to `CCOC(=O)c1c2c(n(-c3ccc(OC)cc3)c1C)C(=O)C(=O)c1ccccc1-2` belongs 50.3% (active); to `Cc1ccc2c(c1C)-c1c(ccc(C)c1C)C(=O)C2=O`, 73.8% (active).
The same measure, in the same setting: to `COc1ccc(-c2c[n+](CC(=O)OC3CC(C)CCC3C(C)C)c3n2CCC3)cc1` (stereo unspecified) belongs 56.7% (active); to `CCOC(=O)c1sc(N(Cc2ccccc2)C(=O)COC(=O)c2ccc(O)cc2)nc1C`, 37.1% (active).
As to `CCC(C)Nc1nc(-c2ccccn2)nc2ccccc12` (stereo unspecified), the inhibition is 42.9% (active).
Still for that read-out and setting: to `Cc1sc(NC(=O)c2ccco2)c(C(c2cccnc2)N2CCN(c3ccc(F)cc3)CC2)c1C` (stereo unspecified) belongs 53.9% (active); to `Cc1ccnc(NC(=O)CCCOc2cc(=O)n(C)c3ccccc23)c1`, 23.5% and 8.09%.
Same read-out and setting: for `CCOc1cc(/C=C2\CCC/C(=C\c3cc(Cl)c(O)c(OCC)c3)C2=O)cc(Cl)c1O` the value was 46.4% (active); for `CCCOc1ccc(Br)cc1CSC(=N)N`, 83.7% (active).
On the same count and under the same terms, to `CC(C)(C)c1ccc(C2CC2C(=O)N/N=C\c2ccc[nH]2)cc1` (stereo unspecified) belongs 87.4% (active).
For `CCC1C/C(=C\c2cccnc2)C(=O)/C(=C/c2cccnc2)C1` (stereo unspecified), the inhibition was 90.7% (active).
On the same count and under the same terms, to `CC(C)(C)Nc1nc(-c2ccccn2)nc2ccccc12` belongs 63.9% (active).
